# Most compounds without a hit are left out; they make up all but 3.5% or so of the library.
# TEAD-YAP inh – TEAD-YAP interaction inhibition | HEK-TIYL cells, TEAD-Gal4/YAP UAS-luciferase luminescence | 640,000 tested, 1.4% active | inhibition, % at 9.12 µM; in the data active means inhibition above about 32%
# GPR151 activ – human GPR151 activation | Q8TDV0 | PathHunter beta-arrestin GPR151 cells, luminescence | activation, % at 11.2 µM | 650,000 tested, 1% active | AID 1508602; in the data active means activation above about 4.9%
# MITF inh – inhibitors of human MITF. 650,000 tested, 0.91% active. inhibition, % at 2.6 µM. O75030. AlphaScreen MITF homodimerization, bead proximity signal; in the data active means inhibition above about 50%
# FBW7 activator – human FBW7 E3 ligase activation, primary screen | 650,000 tested, 0.13% active | normalized activity (activation), % at 26.1 µM | Q969H0 | AlphaScreen FBW7–phospho-cyclin E peptide binding, activator screen; in the data active means normalized activity above about 1.9%;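 further: purified mutant Fbw7 with reduced substrate affinity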
# Target sequence (Q969H0 whole entry, looked up): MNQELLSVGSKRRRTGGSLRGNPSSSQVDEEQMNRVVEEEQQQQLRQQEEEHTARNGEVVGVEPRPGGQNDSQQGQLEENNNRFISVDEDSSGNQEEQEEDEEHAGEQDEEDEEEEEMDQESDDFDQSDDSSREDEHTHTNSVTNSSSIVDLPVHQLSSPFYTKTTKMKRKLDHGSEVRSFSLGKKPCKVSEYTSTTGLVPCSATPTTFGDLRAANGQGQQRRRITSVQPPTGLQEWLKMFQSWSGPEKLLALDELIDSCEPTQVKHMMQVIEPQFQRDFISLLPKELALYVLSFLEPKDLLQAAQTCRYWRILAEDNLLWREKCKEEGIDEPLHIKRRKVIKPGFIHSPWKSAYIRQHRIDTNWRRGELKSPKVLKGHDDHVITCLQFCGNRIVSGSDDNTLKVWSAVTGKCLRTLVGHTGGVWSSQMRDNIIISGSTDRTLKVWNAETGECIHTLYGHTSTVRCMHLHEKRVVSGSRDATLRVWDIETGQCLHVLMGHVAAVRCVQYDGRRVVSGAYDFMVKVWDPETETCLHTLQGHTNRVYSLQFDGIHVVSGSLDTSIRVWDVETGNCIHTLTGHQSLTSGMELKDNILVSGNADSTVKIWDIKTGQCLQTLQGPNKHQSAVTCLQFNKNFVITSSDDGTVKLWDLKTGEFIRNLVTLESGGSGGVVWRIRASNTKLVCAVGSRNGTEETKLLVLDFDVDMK
# Numbers stand for hits; . = inactive.
SMILES,TEAD-YAP inh,GPR151 activ,MITF inh,FBW7 activator
Cc1nc(C)c(-c2csc(Nc3cccc(O)c3)n2)s1,35.0,.,.,.
Clc1ccc(Nc2nccn3c(-c4ccoc4)cnc23)cc1,40,.,.,.
Cc1ccc(-c2cccc3cnc(Nc4ccc(C(=O)N5CCCC5)cc4)nc23)cn1,50,.,.,.
C[C@@H](c1ccccc1)n1c(=O)[nH]c2ncc(-c3ccc(C(=O)N4CCOCC4)cc3)nc21,.,.,.,2.0
CC(=O)c1cccc(-c2nc(NCCc3ccc(O)cc3)c3ncn(C(C)C)c3n2)c1,63,.,.,.
COc1ccc(C)cc1NC(=O)N1CCC(CO)(CC2CCCCO2)CC1 (stereo not given),.,.,.,.
COC(=O)c1c2c(n3cc4ccccc4cc13)C(=O)c1ccccc1C2=O,.,.,87,.
COc1ccc(Cc2cnc(NC(C)=O)s2)cc1,.,.,.,.
Cc1ccc2[nH]c3c(=O)n(CC(=O)N4CCN(Cc5ccccc5)CC4)cnc3c2c1,.,.,.,.
CN(C)c1ccc2nc3c(nc2c1)C(=O)c1ccccc1C3=O,.,.,.,.
COc1ccc(O)c(/C=N/NC(=O)c2ccccc2O)c1,65,.,.,.
CCOC(=O)c1c(N)sc(C(=O)Nc2cccc(OC)c2)c1C,52,.,.,.
CCOc1ccc(/C=C(\NC(=O)c2ccccc2)C(=O)NCC(=O)O)c2ccccc12,.,.,.,.
O=C(NC(=S)NNS(=O)(=O)c1ccccc1)C(c1ccccc1)c1ccccc1,.,.,.,.
O=C1C(Cl)=C(Nc2cccc(C(F)(F)F)c2)C(=O)N1Cc1ccccc1,75,.,.,.
Cc1nn(-c2ccccc2)c(C)c1/C=N/Nc1cccc(C(=O)O)c1,42,.,.,.
COc1ccccc1N=c1oc2c(C)ncc(CO)c2cc1C(=O)Nc1ccccc1OC,.,.,.,.
COc1ccc(Cl)cc1NC(=O)/C(=C/c1cccc([N+](=O)[O-])c1)NC(=O)c1cccc(Cl)c1,.,.,.,.
CN1CCN(C(c2ccc(F)cc2)c2ccc3cccnc3c2O)CC1 (stereo not given),84,.,.,.
COc1ccc(NS(=O)(=O)c2ccc(SC)cc2)cc1OC,44,.,.,.
Cc1ccc(-c2c(N3CCN(c4ccccc4F)CC3)c(=O)c2=O)cc1,.,.,.,.
O=C1COc2ccc(C(=O)COC(=O)COc3ccccc3-c3ccccc3)cc2N1,.,.,.,.
COc1cccc(CC(=O)N2CCC3(CC2)OCc2ccccc2O3)c1OC,.,.,.,.
O=C(NC1CC1)C1CCN(c2ccc(-c3ccccc3)nn2)CC1,.,.,.,.
CCOC(=O)c1c(NC(NC(=O)c2ccco2)(C(=O)OC)C(F)(F)F)sc(CC)c1-c1ccccc1 (stereo not given),.,.,.,.
SMILES,TEAD-YAP inh,GPR151 activ,MITF inh,FBW7 activator
COC(=O)c1ccc(C)c(NS(=O)(=O)c2ccc(OC)cc2)c1,66,.,.,.
COc1cc2[nH]c(=S)n(NC(=O)c3ccccc3)c(=O)c2cc1OC,.,.,.,.
COc1c(OC(C)=O)ccc(/C=N/NC(=O)COc2c(C)ccc(C)c2C)c1[N+](=O)[O-],52,.,.,.
CCn1c2ccccc2c2cc(CN3CCN(S(=O)(=O)c4ccc(OC)cc4)CC3)ccc21,.,.,.,.
Cn1nc(-c2ccc(F)cc2)nc2c(=O)n(C)c(=O)nc1-2,89.3,.,.,.
c1ccc2cc(CN3CCN(Cc4c[nH]c5ccccc45)CC3)ccc2c1,.,.,.,.
O=C(Nc1ccc2nc(-c3ccco3)c(-c3ccco3)nc2c1)N1CCCC1,.,.,94,.
CCC(CO)Nc1ccc2ncc(-c3cccc(NS(C)(=O)=O)c3)n2n1 (stereo not given),37,.,.,.
CCOC(=O)c1ccc(NC(=O)c2sc(NC(=O)c3cc(OC)c(OC)c(OC)c3)c(C(=O)OCC)c2C)cc1,.,.,.,.
N#Cc1ccccc1Nc1cc(NC(=O)Cc2ccc(F)cc2)ncc1C(F)(F)F,.,.,.,.
CN1CCC(Oc2ccnc(C(=O)Nc3ccc4[nH]ncc4c3)c2)CC1,.,.,.,.
CC1Cc2ccccc2N1C(=O)CSc1nnc(Cc2ccccc2)n1C (stereo not given),48.6,.,.,.
O=C(CN1CCN(Cc2ccccc2)CC1)Nc1ccccc1,.,.,.,.
CC(C)c1ccc(C(=O)CSc2ncn[nH]2)cc1,37,.,.,.

# Source: PubChem (The Scripps Research Institute Molecular Screening Center)
